Molecules are shown by their SMILES. Calls of active or inactive are those of the source. Unless noted, no rule for the calls is given here.

A short description of assay [1]: compounds binding Alexa647 anti-His antibody – biochemical, small-molecule microarray, 635 nm fluorescence, artefact control for SMM control protein annotation, primary screen (AID 1128).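 Also: score merges feature fluorescence with signal-to-noise for each printed compound spot.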 As to conditions: higher = more signal.
In assay [2] the test system is Human papillomavirus type 1a E7 protein (residues 1-88). The experiment in a line: HPV1a E7 small-molecule binders, primary screen, biochemical, small-molecule microarray, residues 1-88, 635 nm (AID 1129). As to conditions: small-molecule microarray binding, fluorescence 635 nm; higher = more signal.
Assay [3] has as its target Focal adhesion kinase 1 (Homo sapiens) (UniProt Q05397). Put plainly: PTK2 protein binding on printed compound slides – biochemical, small-molecule microarray, 635/667 nm fluorescence, BSA, DTT, primary screen (AID 1130).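 Also: composite of spot emission at 667 nm and signal to noise over triplicate slides.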 As to conditions: 635 nm fluorescence, higher = more signal.
The test system of assay [4] is Fibrinogen (Alexa647-labelled). Put plainly: Alexa647-fibrinogen binding to printed small molecules – biochemical, small-molecule microarray, 635/667 nm fluorescence, artefact control for SMM control-protein annotation, profiling panel (AID 1131).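 Also: z-score merges 667 nm fluorescence with per-spot signal-to-noise over triplicate slides.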 As to conditions: fibrinogen-A647 binding fluorescence, higher = more signal.
Assay [5] addresses Follistatin (Homo sapiens) (UniProt P19883). Put plainly: FST protein binding to printed compounds – biochemical, small-molecule microarray, 635/667 nm fluorescence, primary screen (AID 1132). As to conditions: 635 nm fluorescence, higher = more signal.
For assay [6], the target named is Fibroblast growth factor 2 (Homo sapiens) (UniProt P09038). The experiment in a line: basic fibroblast growth factor binding to printed compounds – biochemical, small-molecule microarray, 635/667 nm fluorescence, primary screen (AID 1133). As to conditions: FGF2, fluorescence 635/667, higher = more signal.
Chain of Fibroblast growth factor 2 (Homo sapiens) (P09038 whole entry, looked up): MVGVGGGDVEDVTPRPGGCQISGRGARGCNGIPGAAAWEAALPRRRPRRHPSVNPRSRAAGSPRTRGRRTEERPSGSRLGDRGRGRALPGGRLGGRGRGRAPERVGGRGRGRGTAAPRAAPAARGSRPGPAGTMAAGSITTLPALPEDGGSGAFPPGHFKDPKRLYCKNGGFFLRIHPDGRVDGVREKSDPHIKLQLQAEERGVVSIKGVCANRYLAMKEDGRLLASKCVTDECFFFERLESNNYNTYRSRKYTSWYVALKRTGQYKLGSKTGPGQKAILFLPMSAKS
The nature of assay [7]: JC-1 mitochondrial potential readout, lung cancer cells – cell-based, A549, JC-1 fluorescence, basal, 24 h, 100 nL, profiling panel (AID 1138).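 Also: A549 lung adenocarcinoma cells under basal conditions with no added stimulus; test concentration not given here.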 As to conditions: higher = more signal.
A further assay has as its system Lefty1. Put plainly: Lefty1 protein binding to printed compounds – biochemical, small-molecule microarray, 635/667 nm fluorescence, primary screen (AID 1139). As to conditions: fluorescence 635/667, higher = more signal.
For assay [8], the system named is wheat germ agglutinin (Triticum aestivum), Alexa647-labelled. The experiment in a line: Alexa647-WGA lectin binding to printed small molecules – biochemical, small-molecule microarray, 635/667 nm fluorescence, artefact control for SMM control-protein annotation, profiling panel (AID 1140).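 Also: score merges 667 nm feature emission with signal to noise over triplicate slides.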 As to conditions: WGA-A647 binding, 635 nm fluorescence, higher = more signal.

Assay [9] addresses Luciferin 4-monooxygenase (Photinus pyralis) (UniProt P08659). Put plainly: inhibition of purified Photinus pyralis luciferase – biochemical, luminescence, purified enzyme, 2006 set, primary screen (AID 1141).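 Also: cell-free assay with purified firefly luciferase at 100 ng per well in PBS; test concentration not given here.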 As to conditions: purified firefly luciferase, SteadyGlo luminescence, 30 min; higher = more signal, called active from +8 up or from −8 down.
The test system of assay [10] is Wnt5a (protein binding on small-molecule microarray). The experiment in a line: small molecules binding Wnt5a protein – biophysical, small-molecule microarray, 635/667 nm fluorescence, primary screen (AID 1142).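 Also: fluorescence read at 667 nm with signal to noise per printed feature.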 As to conditions: 635 nm fluorescence, higher = more signal.
Assay [11] can be described thus: ATP-based viability of Huh7 replicon cells – cell-based, CellTiter-Glo luminescence, basal, 48 h, cytotoxicity control for HCV replication inhibitor project, primary screen (AID 1143).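 Also: Huh7 hepatoma cells carrying a hepatitis C replication reporter with no stimulus; test concentration not given here.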 As to conditions: higher = more signal, called active from +8 up or from −8 down. (A replicon is a self-replicating genome or part of one, used to study replication in cells.)
Assay [12] is described as follows: Pseudomonas biofilm growth suppression – PAO1 strain, BacTiter-Glo luminescence, LB-PBS, primary screen (AID 1144). As to conditions: P. aeruginosa PAO1 biofilm, 12 h, higher = more signal.
Assay [13] can be described thus: basal CRE-LacZ reporter activity in PC12 – cell-based, unstimulated, primary screen (AID 1145). As to conditions: no forskolin, luminescence, 4.5 h, higher = more signal, called active from +8 up or from −8 down.
The nature of assay [14]: forskolin-driven CRE-LacZ activity in PC12 – cell-based, CRE-LacZ reporter, forskolin-stimulated, primary screen (AID 1146).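 Also: PC12 cells with 6xCRE LacZ reporter stimulated by forskolin 10 µM; beta-galactosidase reporter signal reflecting CREB driven transcription.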 As to conditions: luminescence, 4.5 h, higher = more signal, called active from +8 up or from −8 down.
The target of assay [15] is Streptavidin (Streptomyces avidinii) (UniProt P22629). The experiment in a line: compounds binding control protein streptavidin – biophysical, small-molecule microarray, 635/667 nm fluorescence, artefact control for SMM compound annotation, primary screen (AID 1147).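 Also: signal reflects streptavidin binding to arrayed compounds as a control protein.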 As to conditions: higher = more signal.
Chain of Streptavidin (Streptomyces avidinii) (P22629 whole entry, looked up): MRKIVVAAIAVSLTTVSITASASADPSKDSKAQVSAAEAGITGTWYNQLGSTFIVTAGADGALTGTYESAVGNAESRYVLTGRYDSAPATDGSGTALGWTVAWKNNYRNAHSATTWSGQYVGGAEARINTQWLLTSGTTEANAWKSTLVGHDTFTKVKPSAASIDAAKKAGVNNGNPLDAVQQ
Assay [16] is described as follows: probe aInhba binding on compound microarray – biochemical, small-molecule microarray, 635/667 nm fluorescence, primary screen (AID 1148).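 Also: score merges 667nm spot fluorescence with signal-to-noise for antibody binding to printed compounds.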 As to conditions: higher = more signal.
In assay [17] the target is Torsin-1A (Homo sapiens) (UniProt O14656). Put plainly: TOR1A wild-type binding on microarray – cell lysate, small-molecule microarray, lysate, 635/667 nm, primary screen (AID 1149). As to conditions: COS7 hTOR1A-WT lysate, 635 nm fluorescence, higher = more signal.
Chain of Torsin-1A (Homo sapiens) (O14656 whole entry, looked up): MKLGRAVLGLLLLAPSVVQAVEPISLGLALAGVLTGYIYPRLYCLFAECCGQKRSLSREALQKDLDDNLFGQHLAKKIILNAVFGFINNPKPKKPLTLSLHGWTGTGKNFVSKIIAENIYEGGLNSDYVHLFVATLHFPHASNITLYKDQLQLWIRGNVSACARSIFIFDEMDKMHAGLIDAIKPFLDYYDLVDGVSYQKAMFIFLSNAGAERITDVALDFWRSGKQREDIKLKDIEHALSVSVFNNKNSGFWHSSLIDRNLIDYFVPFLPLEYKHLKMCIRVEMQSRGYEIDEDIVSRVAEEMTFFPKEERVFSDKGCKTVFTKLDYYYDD
The target is the same in assay [18]. The experiment in a line: torsin A mutant lysate binding on microarrays – cell lysate, small-molecule microarray, COS7 lysate, 635/667 nm fluorescence, primary screen (AID 1150).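 Also: score pools 667 nm emission and signal to noise measuring lysate protein binding.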 As to conditions: COS7 hTOR1A mutant lysate, 635 nm fluorescence, higher = more signal.
Assay [19] relates to Sonic hedgehog protein (Shh). The experiment in a line: Sonic hedgehog microarray binding compounds – biochemical, small-molecule microarray, 635/667 nm fluorescence, primary screen (AID 1151).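 Also: Shh protein binding to compounds spotted on small-molecule microarray slides; score combines spot fluorescence intensity with signal-to-noise across triplicate slides.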 As to conditions: 635 nm fluorescence, higher = more signal.

Chain of Focal adhesion kinase 1 (Homo sapiens) (Q05397 whole entry, looked up): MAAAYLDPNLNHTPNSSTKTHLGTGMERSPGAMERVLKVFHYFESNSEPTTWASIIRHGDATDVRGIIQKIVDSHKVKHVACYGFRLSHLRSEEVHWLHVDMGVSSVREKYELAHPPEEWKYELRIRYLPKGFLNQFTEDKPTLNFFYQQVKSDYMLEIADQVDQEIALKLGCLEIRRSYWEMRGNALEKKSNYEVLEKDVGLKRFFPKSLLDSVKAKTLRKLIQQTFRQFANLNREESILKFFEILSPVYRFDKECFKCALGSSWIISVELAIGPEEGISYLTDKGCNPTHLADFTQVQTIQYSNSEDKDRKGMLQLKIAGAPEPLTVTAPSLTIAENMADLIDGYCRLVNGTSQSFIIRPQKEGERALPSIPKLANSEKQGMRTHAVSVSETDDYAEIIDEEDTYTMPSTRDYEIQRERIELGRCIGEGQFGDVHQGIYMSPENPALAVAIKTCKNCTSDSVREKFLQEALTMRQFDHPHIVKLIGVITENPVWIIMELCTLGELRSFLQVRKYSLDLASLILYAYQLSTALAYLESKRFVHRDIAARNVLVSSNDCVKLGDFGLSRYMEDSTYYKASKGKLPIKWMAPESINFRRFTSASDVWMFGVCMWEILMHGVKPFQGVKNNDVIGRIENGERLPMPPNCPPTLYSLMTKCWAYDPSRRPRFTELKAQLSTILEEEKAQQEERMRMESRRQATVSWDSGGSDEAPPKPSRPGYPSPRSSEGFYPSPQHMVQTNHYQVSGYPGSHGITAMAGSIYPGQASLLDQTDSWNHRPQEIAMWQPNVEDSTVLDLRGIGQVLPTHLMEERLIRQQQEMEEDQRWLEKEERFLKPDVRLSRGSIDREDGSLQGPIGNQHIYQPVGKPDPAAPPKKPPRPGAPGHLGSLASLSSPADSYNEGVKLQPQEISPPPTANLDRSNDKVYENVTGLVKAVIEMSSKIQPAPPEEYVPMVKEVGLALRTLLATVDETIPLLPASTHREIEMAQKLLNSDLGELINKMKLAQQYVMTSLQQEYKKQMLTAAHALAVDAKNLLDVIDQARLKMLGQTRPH
Chain of Luciferin 4-monooxygenase (Photinus pyralis) (P08659 whole entry, looked up): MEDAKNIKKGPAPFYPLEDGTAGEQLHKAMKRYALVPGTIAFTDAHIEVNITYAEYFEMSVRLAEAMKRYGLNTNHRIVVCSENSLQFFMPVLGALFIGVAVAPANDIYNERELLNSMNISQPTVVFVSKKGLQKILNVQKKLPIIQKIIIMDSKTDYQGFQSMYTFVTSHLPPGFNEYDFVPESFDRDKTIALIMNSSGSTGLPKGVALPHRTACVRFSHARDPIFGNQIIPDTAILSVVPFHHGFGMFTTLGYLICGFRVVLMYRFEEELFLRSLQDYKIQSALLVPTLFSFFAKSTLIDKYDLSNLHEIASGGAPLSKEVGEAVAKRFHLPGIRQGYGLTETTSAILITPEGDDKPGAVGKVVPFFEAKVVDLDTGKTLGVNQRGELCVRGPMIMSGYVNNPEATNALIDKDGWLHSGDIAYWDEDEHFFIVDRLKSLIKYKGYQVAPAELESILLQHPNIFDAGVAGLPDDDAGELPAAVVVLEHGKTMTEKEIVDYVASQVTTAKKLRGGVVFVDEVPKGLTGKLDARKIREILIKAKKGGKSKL
Chain of Follistatin (Homo sapiens) (P19883 whole entry, looked up): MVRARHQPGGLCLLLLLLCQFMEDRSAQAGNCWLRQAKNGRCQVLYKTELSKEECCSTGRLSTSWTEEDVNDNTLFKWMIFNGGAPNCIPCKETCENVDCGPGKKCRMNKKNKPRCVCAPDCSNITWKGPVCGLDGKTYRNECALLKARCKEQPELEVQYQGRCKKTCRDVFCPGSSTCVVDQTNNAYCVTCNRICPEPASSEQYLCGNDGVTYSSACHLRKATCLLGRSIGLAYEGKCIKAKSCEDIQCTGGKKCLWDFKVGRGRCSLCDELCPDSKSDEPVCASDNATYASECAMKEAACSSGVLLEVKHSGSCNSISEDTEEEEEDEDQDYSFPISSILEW

Consider `COCCOC(=O)N1C(=O)[C@@]2(c3cc(C#CC4=CCCCC4)ccc31)[C@H](C(=O)N1CCN(c3ncccn3)CC1)[C@H]1C(=O)O[C@H](c3ccccc3)[C@H](c3ccccc3)N1[C@@H]2c1ccc(O)cc1`, for which the composite z-score in [1] turned out to be 1.26; in assay [2] it was 1.19; in [3] it was 0.778; in [4], 0.804; in assay [5], 1.21; in [6], 0.29. Moreover, the composite z-score in the assay with Lefty1 is 0.819; in assay [8], 1.11; in [10] it was 0.282; in [15] it was 0.45; in assay [16], -0.0736; with Torsin-1A (Homo sapiens) [17], 0.714. In addition, the composite z-score in the assay with Torsin-1A (Homo sapiens) [18] is 0.296; in assay [19], 1.5. In addition, the z-score was -1.05 in assay [7]; -0.94 (inactive) in [9]; -1.17 (inactive) in assay [11]; -0.13 (inactive) in assay [12]; 0.761 (inactive) in assay [13]; -0.0066 (inactive) in [14].

Consider `COC(=O)c1c(CC[C@@H](CO)NC(=O)N[C@H](Cn2cc(-c3ccccc3C)nn2)C(C)C)oc(C(C)=O)c1C(=O)OC`, for which the composite z-score in [1] is 0.0233; in [2] it was -0.0523; in [3] it was 0.14; in [4], 0.335; in assay [5] it was -0.505; in assay [6] it was -0.37. Moreover, the composite z-score was -0.0683 in the assay with Lefty1; 0.567 in assay [8]; -0.338 in assay [10]; -0.0581 in assay [15]; -0.003 in assay [16]; -0.123 in the assay with Torsin-1A (Homo sapiens) [17]. Besides, the composite z-score in the assay with Torsin-1A (Homo sapiens) [18] is -0.171; in assay [19], -0.272. In addition, the z-score is -0.704 in assay [7]; 0.379 (inactive) in assay [9]; -2.66 (inactive) in assay [11]; -0.673 (inactive) in [12]; 1.5 (inactive) in assay [13]; -0.644 (inactive) in [14].

As to `Cc1ccc(S[C@]2(C(=O)NC(C)C)CC(=O)N(C3Cc4ccccc4C3)[C@@H]2c2ccc(CO)cc2I)cc1`, the composite z-score in assay [1] was -0.641; in assay [2] it was -0.597; in assay [3], -0.602; in assay [4], -0.779; in [5] it was -0.172; in [6], 0.188. The composite z-score in the assay with Lefty1 is -2.2; in assay [8] it was -0.412; in [10], -0.511; in assay [15], -0.959; in assay [16] it was -0.355; with Torsin-1A (Homo sapiens) [17], -1.49. The composite z-score is -0.009 with Torsin-1A (Homo sapiens) [18] and -0.274 in assay [19]. For the same molecule, the z-score was 1.37 in [7]; 0.507 (inactive) in assay [9]; -1.83 (inactive) in assay [11]; -0.0878 (inactive) in [12]; 0.622 (inactive) in assay [13]; 1.28 (inactive) in assay [14].

In the case of `C=CCNC(=O)[C@H]1[C@@H]2C(=O)O[C@@H](c3ccccc3)[C@@H](c3ccccc3)N2[C@@H](c2ccccc2OCCO)[C@]12C(=O)N(C(=O)OCCOC)c1ccc(C#CC3=CCCCC3)cc12`, the composite z-score in assay [1] worked out at 0.108; in assay [2] it was 1.24; in assay [3] it was 0.369; in [4], 0.975; in assay [5], 1.21; in assay [6], 0.685. Also, the composite z-score with Lefty1 is 0.885; in assay [8], 0.993; in assay [10] it was 0.356; in assay [15], 1.08; in [16], 0.423; with Torsin-1A (Homo sapiens) [17] it was 1.02. Moreover, the composite z-score in the assay with Torsin-1A (Homo sapiens) [18] came out at 0.798; in [19], 0.826. Moreover, the z-score in assay [7] is -0.295; in assay [9], -1.48 (inactive); in assay [11], -4.73 (inactive); in assay [12], 1.37 (inactive); in assay [13] it was -0.333 (inactive); in assay [14], 0.371 (inactive).

Turning to `[N-]=[N+]=NCc1ccccc1C[C@@]1(C(N)=O)N=C(c2ccc(OCCCO)cc2)O[C@@H]1c1ccccc1CN=[N+]=[N-]`, the composite z-score in assay [1] came to 1.13; in assay [2] it was 1.22; in assay [3], 0.0375; in [4] it was 0.761; in assay [5], 0.591; in [6] it was 0.653. In addition, the composite z-score with Lefty1 is -0.242; in assay [8] it was 0.756; in assay [10], 0.592; in [15], 1.13; in assay [16], -0.0418; in the assay with Torsin-1A (Homo sapiens) [17], 0.549. Further, the values for the composite z-score (with Torsin-1A (Homo sapiens) [18]; in [19]) were 0.335 and -0.302, respectively. Moreover, the z-score in assay [7] is 1.45; in assay [9], -1.11 (inactive); in assay [11], -2.14 (inactive); in assay [12] it was 0.0387 (inactive); in assay [13], 0.0451 (inactive); in assay [14], 0.161 (inactive).

Source of the values: PubChem BioAssay.
